MRP-1 activ: activates MRP-1; H69AR cells + doxorubicin, viability rescue, CellTiter-Glo; viability increase, % at 10 µM; 140,000 tested, 0.61% active; AID 799;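 active means viability gain under doxorubicin at or above a set limit, the compound median plus 3 SD, cut at about 4.7% in these data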;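 further: MRP-1 overexpressing cells given doxorubicin 25 µM after compound pretreatment; 18-22 h compound pretreatment then 72 h with doxorubicin before readout; 0% = doxorubicin-only wells and 100% = vehicle-treated cells without doxorubicin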
CYP2C9 activ: increases human cytochrome P450 2C9 activity; P11712; recombinant CYP2C9, luciferin-H conversion, luminescence; hits give high values; factor 1 = untreated enzyme, 0 = blocked; activation factor at 5 µM; 96,000 tested, 1.4% active; AID 1024;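 active means activation factor of 2 or more for CYP2C9 at a 5 µM dose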;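 further: 0 = sulfaphenazole-blocked wells and 1 = vehicle-only wells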
Target sequence (P11712 whole entry, looked up): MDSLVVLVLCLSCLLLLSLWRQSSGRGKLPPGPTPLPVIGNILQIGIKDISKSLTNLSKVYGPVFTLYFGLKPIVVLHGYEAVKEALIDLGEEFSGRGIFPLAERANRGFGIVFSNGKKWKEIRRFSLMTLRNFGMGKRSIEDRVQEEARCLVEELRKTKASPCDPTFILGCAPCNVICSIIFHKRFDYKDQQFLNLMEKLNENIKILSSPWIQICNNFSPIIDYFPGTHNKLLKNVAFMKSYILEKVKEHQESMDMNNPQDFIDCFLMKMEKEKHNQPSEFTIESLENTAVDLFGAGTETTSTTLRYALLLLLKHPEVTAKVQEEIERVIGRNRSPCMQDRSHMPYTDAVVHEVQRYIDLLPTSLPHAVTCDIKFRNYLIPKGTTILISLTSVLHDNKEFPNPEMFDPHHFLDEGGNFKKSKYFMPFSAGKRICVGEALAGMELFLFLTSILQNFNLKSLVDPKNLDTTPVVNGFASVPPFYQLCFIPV
CYP2C19 activ: activators of human cytochrome P450 2C19 | P33261 | recombinant CYP2C19, luciferin-H EGE luminescence; hits give high values; 0 = fully inhibited enzyme, 1 = untreated enzyme | activation factor at 5 µM | 96,000 tested, under 10 active | AID 1025;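 active means activation factor of at least 2 at 5 µM in the primary screen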;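 further: 0 = wells with 2.5 mM tranylcypromine and 1 = vehicle-only wells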
CYP2C19 inh: inhibitors of human CYP2C19 | AID 778 | inhibition, % at 5 µM | 96,000 tested, 21% active | CYP2C19 Supersomes, luciferin-H EGE luminescence, 30 min;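 active means CYP2C19 inhibition above a set limit at 5 µM in the primary screen, cut at about 50% in these data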;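 further: plate controls were negative control wells for no effect and 2.5 mM tranylcypromine positive control for full effect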
CYP2C9 inh: human CYP2C9 inhibition; P11712; AID 777; inhibition, % at 5 µM; CYP2C9 Supersomes, luciferin-H conversion, luminescence; 96,000 tested, 20% active;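 active means blocking of liver enzyme CYP2C9 beyond about 50% at 5 µM, limit read from the data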
MRP reversal: MRP-mediated drug resistance reversal | differential viability (reversal), % at 10 µM | H69AR cells + 2 uM doxorubicin, CellTiter-Glo, 72 h | 85,000 tested, 0.04% active;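 active means viability drop by adding the cancer drug above about 55%, with treated viability meeting a 40% cutoff, limit read from the data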;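 further: viability without doxorubicin minus viability with 2 µM doxorubicin for each compound; larger differential means the compound sensitizes cells more to doxorubicin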
* hit, by the source's call; · = not tested or not shown. An excerpt weighted towards active compounds, which were near 21% of everything screened.

SMILES	MRP-1 activ	CYP2C9 activ	CYP2C19 activ	CYP2C19 inh	CYP2C9 inh	MRP reversal
O=C(c1cc2c(=O)oc3ccccc3c2s1)N1CCN(c2ccccn2)CC1	·	·	·	·	·	-8
c1csc(-c2nnc(NC3CCCCC3)c3ccccc23)c1	2	·	·	·	·	·
COc1cc(C2Nc3cccc4cccc(c34)N2)cc(OC)c1O	6.5*	·	·	·	·	-22
CCCCn1cnc2sc(-c3ccccc3)cc2c1=O	-5	0.7	0.9	14	25	5
COc1cc2c(cc1OC)CN(S(C)(=O)=O)CC2	0	0.9	0.9	9	8	0
CC(=O)N1CCCc2cc(S(=O)(=O)CCC(=O)N3CCN(c4cccc(C)c4)C(C)C3)ccc21 (configuration not stated)	-2	0.8	0.4	58*	19	1
COC(=O)c1c(C)[nH]c(C(=O)/C=C/c2cccc(Cl)c2)c1C	-5	·	·	·	·	·
c1ccc(Cc2nnc3sc(Nc4ccccc4)nn23)cc1	-1	1	1	-4	-1	·
COc1cc(C)c(Cl)cc1S(=O)(=O)NCc1ccncc1	-2	0.5	0	98*	50*	5
O=C(CSCc1ccccc1)N1CCN(C(=O)c2ccco2)CC1	-4	·	·	·	·	-1
CCCC(=O)Nc1cc(Cl)ccc1N1CCN(C(=O)CC)CC1	-2	0.2	0.1	86*	85*	7
Cc1ccc(S(=O)(=O)N(CC(=O)N=Nc2c(O)[nH]c3ccccc23)c2cccc(C)c2)cc1	-1	·	·	·	·	·
CCn1c2ccccc2c2cc(NC(=O)CSc3nnc(-c4cccc(C)c4)o3)ccc21	-2	0.4	0.4	63*	64*	·
Cc1ccc(NC(=O)CSc2nnc(-c3n[nH]c4ccccc34)n2-c2ccccc2)c(C)c1	-5	·	·	·	·	·
O=C(CSCc1c(Cl)cccc1Cl)Nc1nccs1	0	0.2	0.8	22	75*	-2
O=C(CN1C(=O)c2ccccc2S1(=O)=O)NCc1ccccc1Cl	0	0.9	0.4	59*	11	1
CCOc1ccc(NS(=O)(=O)c2cc(OC)ccc2OC)cc1	-2	0.2	0.5	49	79*	-9
Cc1ccc(S(=O)(=O)N2c3ccc(S(N)(=O)=O)cc3CC2C)cc1 (configuration not stated)	-1	·	·	·	·	-14
CCOC(=O)c1c2ccc(OCC(=O)N/N=C/c3ccccc3C(F)(F)F)cc2n2ccccc12	-5	0.4	0.8	16	59*	·
C=CCOC(=O)c1c(C)nc2cc3c(cc2c1C)OCO3	-2	·	·	·	·	·
CCc1cc(=O)oc2cc(C)cc(OC(=O)c3ccco3)c12	-2	0.8	0.3	66*	25	-8
O=C(CN1C(=O)c2ccccc2S1(=O)=O)NCc1ccccn1	-1	1.1	1	4	-8	6
O=C(COC(=O)CNC(=O)C12CC3CC(CC(C3)C1)C2)Nc1ccccc1	3	1	0.9	8	3	·
COC(=O)c1ccc(N2CCC(C)CC2)c(N)c1	-4	0.5	0.4	60*	48	16
Cc1sc2nc(SCc3nc4ccccc4[nH]3)n(Cc3ccco3)c(=O)c2c1C	-2	0.2	0.8	17	78*	3
SMILES	MRP-1 activ	CYP2C9 activ	CYP2C19 activ	CYP2C19 inh	CYP2C9 inh	MRP reversal
CCN(CC)CCCNC(=O)C1CCC(=O)N(c2ccc(OC)cc2)C1c1ccc(F)cc1 (configuration not stated)	-2	1.2	1.2	-21	-20	·
COc1ccc(S(=O)(=O)Nc2c(C)ccc3nsnc23)cc1OC	-3	1	0.3	69*	3	-5
O=C(CN(Cc1ccccc1F)S(=O)(=O)c1ccc(Cl)cc1)NCCC1=CCCCC1	-4	0.8	0.9	8	16	·
Cc1ccc(Cl)cc1N1CCN(C(=O)c2cc3c(=O)n(C)c4ccccc4c3n2C)CC1	1	0	0.2	77*	98*	-1
O=C(NS(=O)(=O)c1ccccc1)c1ccccc1O	-1	0.1	1	4	89*	-11
Cc1ccc(S(=O)(=O)N(C)Cc2ccc(C(=O)N/N=C/c3ccc(OC(F)F)cc3)cc2)cc1	-5	·	·	·	·	·
CCOc1ccc(NC(=O)CCN2CCN(S(=O)(=O)c3cc(Cl)ccc3OC)CC2)cc1	-1	0.3	0	96*	68*	·
COc1ccc(CCNC(=O)Cn2nnc(-c3ccccc3F)n2)cc1OC	-1	0.4	0.8	21	65*	8

Screening results: PubChem BioAssay, several laboratories
